# Reference: publication PMC5540273 (PLoS ONE, 2017)
# Test system: RIPK1
# Settings: concentration: 1 μM,replicates: in singlicate; n = 1
# 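Note: KINOMEscan kinase panel screen.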
row,SMILES,%Inh [%]
1,COC(=O)c1cccc(NC(=O)NC2CCN(c3ccnc(Nc4cc(OC)c(OC)c(OC)c4)n3)C2)c1 (stereo not drawn) [GSK1379767],23
2,Cc1n[nH]c2cc(Nc3ccnc(Nc4cccc(CN5CCOCC5)c4)n3)ccc12 [GW682569],4
3,O=C(Nc1cccc(C(F)(F)F)c1)c1cccc(Oc2ccc3nccn3n2)c1,1
4,C[C@@H]1CNc2c(sc3ccc4nc(-c5ccc(O)cc5)ccc4c23)C(=O)N1,0
5,O=C(Nc1n[nH]c2cc(-c3ccco3)ccc12)C1CC1 [SB-737447],13
6,Cn1cc(-c2cccc3c(N)c(C(N)=O)nnc23)cn1,3
7,OCCn1cc(-c2cnc3nnn(Cc4ccc5ncccc5c4)c3n2)cn1,0
8,Cl.c1ccc(Oc2ccc(Nc3ccnc4cc(-c5ccc(CN6CCNCC6)o5)ccc34)cc2)nc1 [GW567142],0
9,CS(=O)c1ccc(-c2coc3ccc(-c4n[nH]c(=O)o4)cc23)cc1 (stereo not drawn),0
10,CS(=O)(=O)Nc1ccc(-c2ccnc3[nH]ccc23)cc1 [GSK993273],0
11,COC(=O)Nc1nc2cc(Oc3ccc(NC(=O)Nc4cc(C(F)(F)F)ccc4Cl)cc3)ccc2[nH]1.Cl [GW697465],41
12,O=C(Nc1ccc(Oc2ccc3nc(NC(=O)C4CC4)cn3n2)c(F)c1)c1cccn(-c2ccccc2)c1=O,80
13,CCNCC(Cc1ccccc1)NC(=O)c1cc(Br)c(-c2ccnc3[nH]ccc23)s1.Cl.Cl (stereo not drawn) [GSK1383280],0
14,Cc1ccn2nc(-c3ccc(F)cc3)c(-c3ccncc3)c2c1.Cl [GW457859],1
15,C[C@@H]1CNc2c(sc3ccc4nc(-c5ccncc5)ccc4c23)C(=O)N1,0
16,Nc1nccc(-c2ccc3c(N)n[nH]c3c2)n1 [GSK1034945],3
17,COC(=O)c1cccc(NC(=O)NC2CCN(c3ccnc(NCc4ccc(F)cc4)n3)CC2)c1 [GSK1379860],0
18,CC(=O)Nc1nc2cnc(Nc3cc(NC(=O)c4cccc(CC(C)(C)C#N)c4)ccc3C)nc2s1,0
19,O=C1NCCc2[nH]c(-c3ccncc3)cc21,4
20,COc1cccc(CNC(=O)NC2CCN(c3ccnc(Nc4cc(OC)c(OC)c(OC)c4)n3)C2)c1 (stereo not drawn) [GSK1379765],17
21,NC(=O)Nc1sc(-c2ccc(F)cc2)cc1C(N)=O [GW789449],0
22,CS(=O)(=O)c1cccc(CNc2nc(Nc3ccc4c(c3)[C@@H]3C[C@@H]4CNC3=O)ncc2C(F)(F)F)c1,0
23,O=c1[nH]cc(-c2ccc(O)cc2)c2sc(-c3ccncc3)cc12 [GSK1033723],26
24,CC(C(=O)NC1CCN(c2ccnc(Nc3ccc(F)cc3)n2)C1)c1ccc(Cl)cc1 (stereo not drawn) [GSK1379713],6
